PubChem BioAssay (EPA / NIEHS)
Inconclusive results are not listed. More than one record can exist for a structure, and the calls need not agree. The source made the active and inactive calls. How the source made its calls, unless noted: active means hit-call score of the fitted dose curve at least 0.9, where 1 is the maximum; inactive means score below 0.9.

Tests used:
[1] = CCTE_Shafer_MEA_dev_firing_rate_mean: CCTE's Neural Network Formation Assay for Mean Firing Rate, Shafer Lab (AID 2284031);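 on AC50: curve fitted for loss of firing so AC50 reflects decreased mean firing rate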
Summary of the method: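 Primary rat cortical neurons on 48-well MEA plates, exposed from plating day 0 with dosing renewed on DIV 5 and 9. Mean well firing rate over active electrodes, recorded days 5, 7, 9, 12, summarised as trapezoidal AUC.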

[2] = CCTE_Harrill_HTTr_Apoptosis_MCF7: CCTE's 6-hour Apoptosis Assessment for the High-Throughput Transcriptomics (HTTr) Platform, in MCF-7 cells cultured in DMEM + 10% fetal bovine serum, Harrill Lab (AID 2284011)
Summary of the method: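 Cells are dosed with test chemicals at eight concentrations and imaged 6 hours later for caspase-3/7 activity using a green fluorogenic detection reagent. Activity is fitted in both directions against DMSO controls.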

[3] = CCTE_Harrill_HTTr_CellCount_MCF7: CCTE's Cell Proliferation Assessment for the High-Throughput Transcriptomics (HTTr) Platform, Harrill Lab (AID 2284012; active means hit-call score of the fitted dose curve at least 0.9, where 1 is the maximum;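 further: cells exposed to compound for six hours; intended direction is loss of nuclei count meaning fewer cells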)
Summary of the method: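 MCF7 cells exposed 6 hours to an eight-point dilution series; Hoechst-stained nuclei counted by high-content imaging. Bidirectional curve fitting against DMSO baseline.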

[4] = CCTE_Shafer_MEA_acute_burst_number: CCTE's Neural Acute Assay for Single-Electrode Bursts, Shafer Lab (AID 2284013)
Summary of the method: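 Spontaneous network activity of primary rat cortical neurons was recorded extracellularly on microelectrode arrays at 37 C, with 40-min periods before and during exposure to 0.03-40 uM compound on DIV 13 or 15.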

[5] = CCTE_Shafer_MEA_acute_burst_duration_mean: CCTE's Neural Acute Assay for Mean Burst Duration, Shafer Lab (AID 2284014);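 further: hits are decreases in mean burst duration relative to DMSO controls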
Summary of the method: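 Read-out is the per-well percent change in mean burst duration (first to last spike within a single-electrode burst) between 40-min recordings before and after compound. Cultures were primary rat cortical neurons on MEAs, dosed at 0.03-40 uM on DIV 13 or 15.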

[6] = CCTE_Shafer_MEA_acute_per_burst_spike_number_mean: CCTE's Neural Acute Assay for Average Number of Spikes Per Burst, Shafer Lab (AID 2284015);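 further: hits are decreases in mean spikes per burst versus baseline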
Summary of the method: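 Rat primary cortical neurons on 48-well MEAs (DIV 13 or 15) were treated with 0.03-40 uM compound at 37 C. Mean spikes per burst over 40 min were recorded before and after exposure and expressed as percent change from baseline, relative to DMSO.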

[7] = CCTE_Shafer_MEA_acute_interburst_interval_mean: CCTE's Neural Acute Assay for Mean Interburst Interval, Shafer Lab (AID 2284016);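 further: percent change of mean interburst interval versus each well's own pre-dose baseline; curves fitted for decrease in interburst interval relative to DMSO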
Summary of the method: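 Rat primary cortical neurons on 48-well MEAs at DIV 13 or 15 were exposed acutely to 0.03-40 uM. Spikes detected at 8x rms noise, 37 C. Mean interburst interval from 40 min recordings expressed as percent change from 40 min pre-treatment baseline.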

[8] = CCTE_Shafer_MEA_acute_burst_percentage_mean: CCTE's Neural Acute Assay for Percentage of Spikes in a Burst, Shafer Lab (AID 2284017);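 on AC50: curve fitted for loss of signal so potency reflects decreased burst percentage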
Summary of the method: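 Primary rat cortical neurons on 48-well MEA plates, treated on DIV 13 or 15 at 0.03-40 uM. Spikes detected at 8x rms noise at 37C; percent change from 40-min baseline to 40-min post-dose recording, fitted versus DMSO.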

[9] = CCTE_Shafer_MEA_acute_burst_percentage_std: CCTE's Neural Acute Assay for Standard Deviation of Burst Percentage, Shafer Lab (AID 2284018);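 further: fitted in the negative direction so actives lower burst percentage SD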
Summary of the method: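 Value is percent change from baseline in the across-electrode SD of spikes-in-bursts percentage, wells with >/= 10 active electrodes. Acute 40-min exposure to 0.03-40 uM on DIV 13 or 15 rat cortical cultures, recorded at 37 C after 40-min baseline.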

[10] = CCTE_Shafer_MEA_acute_per_network_burst_spike_number_mean: CCTE's Neural Acute Assay for Average Number of Spikes in a Network Burst, Shafer Lab (AID 2284019);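 on AC50: curve fitted for loss of signal so actives reduce spikes per network burst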
Summary of the method: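 Read-out is mean spike count per network burst, taken as percent change between a 40-min pre-exposure and a 40-min post-exposure recording per well. Rat primary cortical neurons on MEAs at 37 C, DIV 13 or 15; compounds at 0.03-40 uM.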

[11] = CCTE_Shafer_MEA_acute_per_network_burst_spike_number_std: CCTE's Neural Acute Assay for Standard Deviation of Number of Spikes in a Network Burst, Shafer Lab (AID 2284020);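 further: fitted for decrease in spike-number SD versus DMSO so actives lower it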
Summary of the method: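 Spontaneous network activity of primary rat cortical neurons is recorded extracellularly before and after a 40-min compound exposure (0.03-40 uM) at 37 C. The endpoint is the well's percent change in burst spike-number SD.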

[12] = CCTE_Shafer_MEA_acute_per_network_burst_electrodes_number_mean: CCTE's Neural Acute Assay for Mean Number of Electrodes in a Network Burst, Shafer Lab (AID 2284021);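 further: curves fitted for decreases only so hits reduce electrodes per burst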
Summary of the method: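 Cultures of rat cortex neurons were exposed on DIV 13 or 15 to compounds at 0.03-40 uM in at least three wells each. Activity over 40 min before and 40 min after exposure at 37 C gave the percent change in electrodes per network burst.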

[13] = CCTE_Shafer_MEA_acute_network_burst_percentage: CCTE's Neural Acute Assay for Percentage of Network Bursts, Shafer Lab (AID 2284022);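 further: curves fitted for loss so actives lower network burst percentage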
Summary of the method: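 Cortical neurons from rat were grown over microelectrode arrays and used on day 13 or 15 in vitro. Wells with at least 10 active electrodes received test chemical at 0.03-40 uM. Activity during 40 min of exposure was compared with the preceding 40-min baseline.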

[14] = CCTE_Shafer_MEA_acute_cross_correlation_area: CCTE's Neural Acute Assay for Area of Cross Correlation, Shafer Lab (AID 2284024);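 further: area under pooled inter-electrode spike cross-correlation near zero lag as percent change from own baseline; curves fitted for loss of cross-correlation area so actives lower synchrony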
Summary of the method: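 Acute exposure of mature rat cortical networks (day 13 or 15 post-plating) to 0.03-40 uM compound. Spontaneous spiking on MEA, 40 min pre- and post-dose at 37 C.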

[15] = CCTE_Shafer_MEA_acute_cross_correlation_HWHM: CCTE's Neural Acute Assay for Cross Correlation at Half Width at Half Maximum, Shafer Lab (AID 2284026);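 further: percent change per well from pre-dose baseline in spike cross-correlogram half width; hits are a decrease in cross-correlogram half width relative to DMSO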
Summary of the method: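 Primary cortex (rat), MEA, DIV 13/15; compound 0.03-40 uM; 40 min pre + 40 min post at 37 C; spike threshold 8x rms; wells need ≥10 active electrodes; endpoint = % change in cross-correlogram HWHM vs baseline, DMSO negative control.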

[16] = CCTE_Shafer_MEA_acute_synchrony_index: CCTE's Neural Acute Assay for Synchrony, Shafer Lab (AID 2284027);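 further: network synchrony index of spontaneous spiking in primary rat cortical neurons on MEAs; fitted for loss of signal so actives lower synchrony relative to DMSO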
Summary of the method: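 Primary rat cortical neurons on 48-well MEAs, dosed at 0.03–40 uM on DIV 13 or 15. Spikes are recorded for 40 min at 37C before and after exposure, and synchrony index (0–1) is expressed as percent change from baseline per well.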

[17] = biological target: Estrogen receptor (Homo sapiens) (UniProt P03372); assay: CCTE_Deisenroth_AIME_96WELL_LUC_Active: CCTE's 96-well Estrogen Receptor Transactivation Assay with AIME metabolic competence (ERTA luciferase; metabolism positive), Deisenroth Lab (AID 2284023; active means hit-call score of the fitted dose curve at least 0.9, where 1 is the maximum)
Chain of Estrogen receptor (Homo sapiens) (P03372 whole entry, looked up): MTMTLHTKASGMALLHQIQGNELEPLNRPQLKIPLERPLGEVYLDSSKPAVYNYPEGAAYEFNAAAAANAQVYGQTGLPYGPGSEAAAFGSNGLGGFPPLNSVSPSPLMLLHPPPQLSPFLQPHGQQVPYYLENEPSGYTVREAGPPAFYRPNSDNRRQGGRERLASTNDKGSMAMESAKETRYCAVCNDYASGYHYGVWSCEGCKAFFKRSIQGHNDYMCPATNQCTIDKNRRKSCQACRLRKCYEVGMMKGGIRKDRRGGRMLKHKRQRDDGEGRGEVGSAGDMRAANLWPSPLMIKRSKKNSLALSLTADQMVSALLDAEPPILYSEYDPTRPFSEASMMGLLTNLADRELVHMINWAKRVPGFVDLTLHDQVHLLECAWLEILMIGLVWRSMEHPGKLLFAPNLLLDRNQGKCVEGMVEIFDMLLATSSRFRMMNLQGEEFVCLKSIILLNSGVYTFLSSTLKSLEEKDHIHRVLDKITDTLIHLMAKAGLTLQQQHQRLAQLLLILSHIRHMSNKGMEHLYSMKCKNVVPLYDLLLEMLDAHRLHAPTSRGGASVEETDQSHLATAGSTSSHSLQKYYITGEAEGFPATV
Summary of the method: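 Chemicals pre-incubated 2 h with alginate-immobilized phenobarbital/beta-naphthoflavone-induced male Sprague Dawley rat liver S9, then medium transferred to VM7Luc4E2 cells for 24 h luciferase read-out. 10-point series 0.002 - 200 uM; fitted relative to 17beta-estradiol.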

[18] = biological target: Estrogen receptor (Homo sapiens) (UniProt P03372); assay: CCTE_Deisenroth_AIME_96WELL_LUC_Inactive: CCTE's 96-well Estrogen Receptor Transactivation Assay without AIME metabolic competence (ERTA luciferase; metabolism negative), Deisenroth Lab (AID 2284025; active means hit-call score of the fitted dose curve at least 0.9, where 1 is the maximum)
Summary of the method: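 VM7Luc4E2 breast cells, luciferase read 24 h after dosing with medium pre-incubated 2 h on alginate-water lids (metabolism negative). 10-point series 0.002–200 uM, single technical replicate, n≥4; fit relative to 17beta-estradiol.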

[19] = CCTE_Deisenroth_AIME_96WELL_CTox_Active: Cytotoxicity Assessment (CTOX) in CCTE's 96-well Estrogen Receptor Transactivation Assay with AIME metabolic competence (metabolism positive), Deisenroth Lab (AID 2284028; active means hit-call score of the fitted dose curve at least 0.9, where 1 is the maximum)
Summary of the method: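 Chemicals (0.002–200 uM) were first incubated 2 h with alginate-immobilized phenobarbital/beta-naphthoflavone-induced male rat liver S9; conditioned medium then went onto VM7Luc4E2 cells for 24 h, with viability read by protease-substrate fluorescence, fitted bidirectionally.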

[20] = CCTE_Deisenroth_AIME_96WELL_CTox_Inactive: Cytotoxicity Assessment (CTOX) in CCTE's 96-well Estrogen Receptor Transactivation Assay without AIME metabolic competence (metabolism negative), Deisenroth Lab (AID 2284029; active means hit-call score of the fitted dose curve at least 0.9, where 1 is the maximum)
Summary of the method: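 Chemicals (0.002 - 200 uM, 10 points) incubated 2 h with alginate-water microspheres (no S9), then medium moved onto VM7Luc4E2 cells for 24 h. Viability by protease-substrate cleavage to fluorescent probe; bidirectional fitting.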

Measured: AC50

CN(C)c1ccc(C(=N)c2ccc(N(C)C)cc2)cc1
active: [1] 2.67 µM

CCCCCCCCCCCCCCCC(=O)OCC
inactive: [2] | [3]

c1ccc2c(c1)ccc1cc3c(ccc4ccccc43)cc12
inactive: [2] | [1]

CC=CC(F)(F)C(F)(F)C(F)(F)F
inactive: [1]

CN1C(=O)N(C)C(O)C1O (configuration not stated)
not listed: [1] | [2] | [3] | [17] | [18] | [19] | [20]
inactive: all other assays above

CCOC(=O)c1ccccc1C(=C1C=C(Br)C(=O)C(Br)=C1)c1cc(Br)c(O)c(Br)c1
active: [15] 11.8 µM
not listed: [1] | [3] | [17] | [18] | [19] | [20]
inactive: all other assays above

CCOC(F)(F)C(F)(F)C(F)(F)C(F)(F)F
inactive: [1]

COC(F)(F)C(F)(C(F)(F)F)C(F)(F)F
inactive: [1]

CCCOC(=O)CCCCC(=O)OCCC
inactive: [2] | [3]

COC(=O)C1=C(C)NC(C)=C(C(=O)OCC(C)C)C1c1ccccc1[N+](=O)[O-] (configuration not stated)
inactive: [2] | [3]

CCCCC(CC)COCC1CO1 (configuration not stated)
not listed: [1] | [2] | [3] | [17] | [18] | [19] | [20]
inactive: all other assays above

Nc1ccc(N)c(Cl)c1
not listed: [1] | [2] | [3] | [9] | [17] | [18] | [19] | [20]
inactive: all other assays above

CC(=O)[C@H]1[C@H](C#N)C[C@H]2[C@@H]3CC=C4C[C@@H](O)CC[C@]4(C)[C@H]3CC[C@@]21C
inactive: [2] | [3]

CCCCC(CC)COC(=O)c1ccccc1 (configuration not stated)
inactive: [2] | [3]

CC1(C)[C@H]2CC[C@]1(C)C(=O)C2
inactive: [2] | [3]

Nc1ncn([C@@H]2O[C@H](CO)[C@@H](O)[C@H]2O)c(=O)n1
active: [4] 0.0142 µM | [6] 5 µM | [7] 7.71 µM | [8] 8.06 µM | [9] 15 µM | [10] 0.992 µM | [12] 5 µM | [13] 8.38 µM | [14] 0.00671 µM | [15] 7.72 µM | [16] 9.61 µM | [1] 3.41 µM
inactive: [2] | [3] | [5] | [11] | [1]

FC(F)=C(F)OC(F)(F)C(F)(F)C(F)(F)F
inactive: [1]

CCCCCCCC/C=C\CCCCCCCC(=O)O
inactive: [2] | [3]

C=C[Si](OC(C)=O)(OC(C)=O)OC(C)=O
not listed: [1] | [2] | [3] | [17] | [18] | [19] | [20]
inactive: all other assays above

O=C(O)CCCC[C@@H]1SC[C@@H]2NC(=O)N[C@@H]21
inactive: [2] | [3]

CCCCC(CC)COC(=O)c1ccccc1O (configuration not stated)
active: [7] 7.5 µM
not listed: [1] | [17] | [18] | [19] | [20]
inactive: all other assays above

O=C(c1ccc(O)cc1)c1ccc(O)cc1O
active: [7] 15 µM
not listed: [1] | [2] | [3] | [17] | [18] | [19] | [20]
inactive: all other assays above

COc1ccc(-c2coc3cc(O)ccc3c2=O)cc1
active: [17] 6.69 µM | [18] 5.41 µM
inactive: [2] | [3] | [19]

CCO[Si](C)(OCC)OCC
not listed: [1] | [2] | [3] | [17] | [18] | [19] | [20]
inactive: all other assays above

C=C1C2CCC(C2)C1(C)C (configuration not stated)
inactive: [2] | [3]

N[C@H]1C(O)O[C@H](CO)[C@H](O)[C@@H]1O (some centres not stated)
inactive: [1]

CC1(C)S[C@@H]2[C@H](NC(=O)COc3ccccc3)C(=O)N2[C@H]1C(=O)O
inactive: [1]

CCCCCC/C=C\CCCCCCCC(=O)O
inactive: [2] | [3]

O=C1CCCN1CCO
not listed: [1] | [2] | [3] | [17] | [18] | [19] | [20]
inactive: all other assays above

CO[Si](OC)(OC)c1ccccc1
not listed: [1] | [2] | [3] | [17] | [18] | [19] | [20]
inactive: all other assays above

CC(C)(C)c1ccc(OC(=O)c2ccccc2O)cc1
active: [17] 17.8 µM | [18] 23.7 µM
inactive: [19] | [20]
